# Results published in PubChem BioAssay AID651593 (National Center for Advancing Translational Sciences (NCATS), 2012).
# Values joined by “and” are separate entries in the source; they are usually repeats but may differ in a detail not shown here. Equal values may be shown once. Out of some 1,100 compounds screened, about 860 (78%) were called active. About 19% were inconclusive and are not listed. Calls follow the shape of the dose curve; as a rule, active = well fitted activation curve with a large enough effect; inconclusive = small, poorly fitted or top-dose-only effect; inactive = flat fitted curve, though single readings scatter. The set was probably picked from earlier hits. Some of the results follow.
# Experiment: qHTS of Nrf2 Activators: Hit Validation in Primary Assay; also: nearly all actives have a fitted effect of over 70% in size; as to activation: 0% is about no effect
# Details: Nrf2/ARE reporter cell assay; Potency: activation; series mostly up to 46.1 µM; activation: at the top concentration
# Method in brief: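 Luminescence from Steady-Glo lysis reagent, read after 30 min, reported ARE-luciferase activity in AREc32_fluc stable cells. Compounds were tested at several concentrations, incubated 24 h at 37 °C with 5% CO2 following overnight seeding.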
# Potency is read from the fitted curve at half-maximal effect.
SMILES,Potency,activation
CC(=O)c1cc2c(cc1NC(=O)c1ccco1)OCCO2,3.66 µM (active),–
O=C(NNC(=O)C12CC3CC(CC(C3)C1)C2)c1cccc([N+](=O)[O-])c1,–,26.6% (inactive)
CC1CN(c2sc(S(C)(=O)=O)nc2S(=O)(=O)c2ccc(Cl)cc2)CC(C)O1 (stereo not given),6.51 µM (active),–
O=[N+]([O-])c1cc(Cl)cc2c1nc(NCCO)c1ccccc12,10.3 µM (active),–
Cc1cc(=O)n2nc(-c3ccccc3)sc2c1C#N,4.11 µM (active),–
COc1ccc(Br)cc1/C=N/Nc1ccccn1,2.59 µM (active),–
O=C(/C=C/c1ccccc1[N+](=O)[O-])N1CCc2ccccc2C1,20.6 µM (active),–
c1ccc(-c2noc(-c3cccc4ccccc34)n2)cc1,2.31 µM (active),–
O=C1C=C(C#Cc2ccccc2)C[C@@H](c2ccc(F)cc2)C1,11.6 µM (active),–
Cc1nn(C)c(C)c1/C=C(/C(=O)C(C)(C)C)n1cncn1,11.6 µM (active),–
O=c1c2ccccc2oc2cc(Br)ccc12,2.59 µM (active),–
CCc1nc(N)c(C#N)c(-c2ccco2)c1C,1.64 µM (active),–
COC(=O)c1scc(C)c1NC(=O)c1ccc(Cl)cc1,3.66 µM (active),–
CCC1C/C(=C/c2cccs2)C(=O)/C(=C/c2cccs2)C1 (stereo not given),2.31 µM (active),–
Cc1cc(NC(=O)c2ccccc2F)nc2c1c(=O)oc1ccccc12,0.58 µM (active),–
O=C(N/N=C/C=C/c1ccco1)c1cnccn1,9.2 µM (active),–
COCCNc1ccc(-c2nc(-c3ccco3)no2)cc1[N+](=O)[O-],1.46 µM (active),–
O=c1oc2ccccc2nc1/C=C(\O)c1ccc(Br)cc1,20.6 µM (active),–
Cc1ccc(-c2nc(NCc3ccco3)c3ccccc3n2)cc1,6.51 µM (active),–
Cc1cccc(NC(=O)Nc2ccc(Br)cc2)n1,8.2 µM (active),–
O=C1N/C(=C\c2ccsc2)C(=O)N1Cc1ccc(F)cc1,1.64 µM (active),–
Clc1nc(-c2ccccc2)cc(-c2ccccc2)n1,4.11 µM (active),–
O=C(N/N=C/c1ccc(-c2cccc([N+](=O)[O-])c2)o1)c1cccs1,2.06 µM (active),–
c1ccc2nc3c(ccc4ccccc43)cc2c1,9.2 µM (active),–

SMILES,Potency,activation
FC(F)(F)c1cc(-c2cccs2)nc(-n2cc(Br)cn2)n1,1.3 µM (active),–
COc1cc(/C=C/c2ccc3cccc(O)c3n2)cc(OC)c1OC,–,25.9% (inactive)
Oc1ccc(Cl)cc1-c1cc(-c2ccco2)[nH]n1,3.66 µM (active),–
C(=N\Nc1nc2ccccc2[nH]1)/c1c[nH]c2ccccc12,16.4 µM (active),–
COC(=O)c1ccc(Cl)cc1NC(=O)/C=C/c1ccc(C)o1,2.06 µM (active),–
Cc1ncc(N=Nc2ccccc2)c(-c2ccccc2)n1,3.66 µM (active),–
COc1ncccc1-c1cc2nc(NCCNC(C)=O)n(C)c(=O)c2s1,2.59 µM (active),–
CC1(O)c2ccccc2C(=O)N1CCc1ccccc1F (stereo not given),5.8 µM (active),–
O=C(COCc1cc(-c2ccc(F)cc2)on1)Nc1cc(Cl)ccc1O,8.2 µM (active),–
O=C(/C=C/c1cccc([N+](=O)[O-])c1)n1cnc2ccccc21,4.61 µM (active),–
O=C1N/C(=N\N=C\c2ccco2)SC1Cc1ccccc1[N+](=O)[O-] (stereo not given),2.06 µM (active),–
COc1ccc2[nH]c3c(NCc4ccco4)ncnc3c2c1,2.59 µM (active),–
O=C1c2cccc3cccc(c23)C(=O)N1Cc1ccco1,5.17 µM (active),–
COc1ccc(O)c(-c2cc(-c3ccccc3Cl)[nH]n2)c1,2.91 µM (active),–
N#Cc1c(-c2ccco2)cc(-c2ccccc2)[nH]c1=O,1.64 µM (active),–
Nc1c(C(=O)C2CC2)sc2nc(-c3cccs3)cc(C(F)(F)F)c12,2.91 µM (active),–
O=C(NC(=S)Nc1cnc2ccccc2c1)c1ccccc1,2.59 µM (active),–
CSc1ccccc1NC(=O)COC(=O)/C=C/c1ccco1,1.16 µM (active),–
O=C(NC1CCCCC1)N(c1ccccc1)c1nnc(-c2cccc([N+](=O)[O-])c2)s1,7.31 µM (active),–
Clc1ccc(Br)cc1-c1nc(-c2ccncc2)no1,4.61 µM (active),–
N#C/C(=C(/O)c1ccco1)c1nc2ccccc2s1,1.64 µM (active) and 2.06 µM (active),–
Cc1ccsc1-c1ccnc(-n2cccc2)n1,11.6 µM (active),–
CC(=O)Nc1ccc(O)c(-c2nc3ccccc3s2)c1,2.06 µM (active),–
Cc1ccc([N+](=O)[O-])c(OCc2ncc(Cl)n2C)c1,18.4 µM (active),–

SMILES,Potency,activation
Nc1ccccc1C=C1Cc2ccccc2C1=O,3.66 µM (active),–
O=C(Nc1ccccc1F)c1cc(-c2ccco2)nc2ccccc12,2.06 µM (active),–
N#C/C(=C\c1cccc([N+](=O)[O-])c1)c1ccccn1,4.61 µM (active),–
COc1cc2c(c(Br)c1N)-c1cc(Br)c(N)cc1C2=O,4.11 µM (active),–
C/C(=N\Nc1ccccn1)c1ccc(Br)s1,7.31 µM (active),–
Cc1cc(C)c(C#N)c(OCC(=O)c2ccccc2)n1,5.17 µM (active),–
Oc1ccccc1C=NN=Cc1c(O)ccc2ccccc12,3.66 µM (active),–
Fc1ccc(-c2nc3c4ccccc4ccn3c2Cc2ccccc2C(F)(F)F)cc1,7.31 µM (active),–
O=C(/C(C=Nc1ccc(F)cc1)=C(/O)c1ccco1)C(F)(F)F,20.6 µM (active),–
Cc1cc(N2CCOCC2)n2nc(-c3cccc(F)c3)cc2n1,1.46 µM (active),–
Cc1ccc(-c2nc3sc(C#N)c(N)n3c(=O)c2C#N)cc1,8.2 µM (active),–
CCOC(=O)COn1c(=O)c(-c2ccco2)[n+]([O-])c2ccccc21,9.2 µM (active),–
O=c1oc2ccccc2cc1-c1csc(Nc2ccc(O)cc2)n1,4.61 µM (active),–
COc1cc2c(cc1NC(=O)c1ccco1)CCCC2,3.26 µM (active),–
c1coc(CNc2ncnc3c2oc2ccccc23)c1,3.66 µM (active),–
NC(=O)c1ccsc1NC(=O)COC(=O)[C@@H]1CCCN1C(=O)c1cccs1,6.51 µM (active),–
c1cncc(-c2nc(NCc3ccco3)c3ccccc3n2)c1,5.17 µM (active),–
N#C/C(=C(/O)c1ccco1)c1nc2ccccc2[nH]1,2.59 µM (active),–
O=C1/C(=C\c2ccc(Cl)cc2)CCC1CNc1ccc(Cl)cc1 (stereo not given),3.66 µM (active),–
CCC(CC)c1nnc(NC(=O)/C=C/c2ccco2)s1,1.46 µM (active),–
Cc1cccc(NC(=S)NC(=O)c2cccs2)n1,8.2 µM (active),–
Cc1ccc(-c2nc3cccnc3s2)cc1NC(=O)c1ccco1,8.2 µM (active),–
Nc1nonc1N/N=C/c1c(O)ccc2ccccc12,6.51 µM (active),–
Oc1ccccc1C1CC(c2cccs2)=NC(c2ccc(Cl)cc2)N1 (stereo not given),13 µM (active),–

SMILES,Potency,activation
Cc1ccc(Cl)c2sc(NC(=O)C3CC3)nc12,5.8 µM (active),–
O=C(Nc1ccc(F)cc1)c1nsc(Cl)c1Cl,1.64 µM (active),–
COc1ccccc1-c1nnc(NC(C)=O)s1,20.6 µM (active),–
O=c1c2cc3c(=O)n(-c4ccccc4O)c(=O)c3cc2c(=O)n1-c1ccccc1O,–,3.75% (inactive)
O=C(/C=C/c1ccc(-c2ccccc2[N+](=O)[O-])o1)c1ccc(Br)cc1,1.84 µM (active),–
Oc1ccc(CNc2ccccc2O)cc1,16.4 µM (active),–
O=C(CSc1cccc[n+]1[O-])Nc1cc([N+](=O)[O-])ccc1Cl,20.6 µM (active),–
COc1ccc2oc3cc(Cl)ccc3c(=O)c2c1,9.2 µM (active),–
O=C(c1ccco1)c1cn(CC(=O)N2CCCc3ccccc32)c2ccccc12,–,7.56% (inactive)
CC(=O)Nc1cc(-c2ccsc2)cn2c(-c3ccc(F)cc3)cnc12,5.17 µM (active),–
O=C(/C=C/c1ccco1)Nc1ccc2nn(-c3ccccc3)nc2c1,7.31 µM (active),–
COC(=O)c1ccc2nc(-c3ccc(F)cc3)c(CC3CCCCC3)n2c1,9.2 µM (active),–
Cc1sc2c(c1C)C(=O)NC(c1ccccc1F)N2 (stereo not given),20.6 µM (active),–
O=C(Nc1cccn2ncnc12)c1cccc(C(F)(F)F)c1,18.4 µM (active),–
N#Cc1nc(-c2ccco2)oc1N1CCCC1,2.31 µM (active),–
Cc1ccc(C(=O)N/N=C/c2ccc(-c3ccc(Br)cc3[N+](=O)[O-])o2)o1,5.8 µM (active),–
O=C(CN1CCN(Cc2ccccc2)CC1)N/N=C\C=C/c1ccco1,20.6 µM (active),–
Cc1nc(NCc2ccco2)nc2c1C(=O)CC(C)C2 (stereo not given),1.84 µM (active),–
O=C1C(=Cc2ccco2)CCCC1=Cc1ccco1,3.26 µM (active),–
CCc1ccc(/C=C/c2c([N+](=O)[O-])c(=O)n(C)c(=O)n2C)cc1,11.6 µM (active),–
CN1CCCC1CCNc1ccc2c(=O)c3ccccc3oc2c1 (stereo not given),2.06 µM (active),–
CN1c2ccsc2/C(=N/Nc2ccccc2)CS1(=O)=O,2.31 µM (active),–
S=C(NCc1ccco1)Nc1ccccn1,9.2 µM (active),–
CCn1c(=NC(=O)c2ccco2)sc2cccc(F)c21,1.3 µM (active),–

SMILES,Potency,activation
O=C(Nc1ccc2c(c1)C(=O)NC2=O)c1cccc(C(F)(F)F)c1,2.06 µM (active),–
CSc1nc(Oc2ccc(Cl)cc2)c2sccc2n1,6.51 µM (active),–
O=C1S/C(=C\C=C\c2ccco2)C(=O)N1c1ccccc1,5.8 µM (active),–
CSc1nsc(SC)c1C(=O)Nc1ccc(C)cc1,16.4 µM (active),–
O=C(Nc1ncc2c(n1)-c1ccccc1CC2)c1ccccc1,5.17 µM (active),–
COc1cc(C=C2Cc3ccccc3C2=O)cc(OC)c1OC,9.2 µM (active),–
N#C/C(=C\c1c(Oc2ccc(Cl)cc2)nc2ccccn2c1=O)C(=O)NC1CCS(=O)(=O)C1 (stereo not given),2.06 µM (active),–
O=C(CCS(=O)(=O)c1ccccc1)Nc1nc(-c2ccccn2)cs1,18.4 µM (active),–
Cc1cccc(-c2n[nH]c(=S)n2/N=C/C=C/c2ccco2)c1,2.06 µM (active),–
Cc1ccc2nsnc2c1NC(=S)NC(=O)c1ccco1,4.61 µM (active),–
CSc1nc2sc3c(c2c(=O)n1C)CCC(C)C3 (stereo not given),18.4 µM (active),–
CC(C)CCn1c(O)c(N=Nc2ccccn2)c2ccccc21,2.91 µM (active),–
Cc1ccc(NC(=O)/C=C/c2ccc([N+](=O)[O-])s2)cc1,2.31 µM (active),–
Cc1ccc(/C=C/C(=O)Nc2ccc([N+](=O)[O-])c(NC(=O)/C=C/c3ccc(C)o3)c2)o1,8.2 µM (active),–
O=C(N=Nc1c(O)[nH]c2ccccc12)c1ccco1,2.31 µM (active),–
COc1ccc(S(=O)(=O)NCCc2csc3nc(-c4ccc(Cl)cc4)nn23)cc1C,5.17 µM (active),–
CN1CCN(C(=O)CCN2C(=O)/C(=C/c3cccc(Br)c3)SC2=S)CC1,5.17 µM (active),–
CSc1ccc(C2NN=C(c3ccccc3)S2)cc1 (stereo not given),2.31 µM (active),–
COc1ccc(-c2cc3ccccc3oc2=O)cc1NC(=O)c1ccc([N+](=O)[O-])o1,3.26 µM (active),–
Nc1nccc(-c2ccc(-n3cccc3)cc2)n1,13 µM (active),–
CCn1c(SCC(=O)N/N=C/C=C/c2ccco2)nc2ccccc21,1.46 µM (active),–
O=C(Nc1ccccc1C(=O)N/N=C/c1ccco1)c1ccccc1,2.31 µM (active),–
CS(=O)(=O)Nc1ccc(C(=O)Nc2cccc([N+](=O)[O-])c2)cc1,7.31 µM (active),–
Clc1cc(Cl)cc(Nc2ncnc(-n3cccc3)n2)c1,2.59 µM (active),–
